This is a sample that favours compounds with a hit; in the whole collection about 6.6% have one here.
PTAP TSG101 blk: qHTS Assay for Iinhibitors of HIV-1 Budding by Blocking the Interaction of PTAP/TSG101. Fluorescence polarization, FITC-PTAP peptide / Tsg101 binding. 340,000 tested, under 10 active. Potency, µM (top dose mostly 115 µM), inactives show at the top dose activity change, negative = inhibition, most hits filed as inhibitors; active = well fitted inhibition curve with a large enough effect in the main read-out, with a control signal flat, not every such curve was filed as active; inconclusive = small, poorly fitted or top-dose-only effect, or effect the other way, or a change in a side signal; inactive = no such curve, though single readings can be large or run the other way; also: % of control where 0% means no effect
Target sequence (Q99816 whole entry, looked up): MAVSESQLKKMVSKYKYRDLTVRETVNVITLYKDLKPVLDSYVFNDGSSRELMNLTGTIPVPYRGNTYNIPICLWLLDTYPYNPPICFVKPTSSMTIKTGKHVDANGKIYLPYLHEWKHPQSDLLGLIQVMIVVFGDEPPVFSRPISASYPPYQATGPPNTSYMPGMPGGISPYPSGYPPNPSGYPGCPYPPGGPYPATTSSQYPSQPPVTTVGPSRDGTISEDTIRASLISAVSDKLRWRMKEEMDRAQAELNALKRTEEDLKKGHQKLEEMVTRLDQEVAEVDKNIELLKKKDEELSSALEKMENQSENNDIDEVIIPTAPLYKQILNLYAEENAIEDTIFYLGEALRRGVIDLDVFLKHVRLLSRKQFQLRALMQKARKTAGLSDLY
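Compounds were pin-transferred onto Tsg101 binding domain (10 uM final) in HEPES pH 7.5 buffer, then FITC-PTAP peptide was added at 50 nM final. After 20 min at RT, polarization reported peptide displacement across a qHTS concentration series.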
SW480 rerep: A quantitative high throughput screen for small molecules that induce DNA re-replication in SW480 colon adenocarcinoma cells. Potency, µM (titrated, usually from 46.1 µM), for the others: at the top dose re-replication activation, most hits filed as activators. AID 624297, 2012. 340,000 compounds, 1.8% hits. SW480 DNA re-replication, Hoechst DNA content imaging, 48 h; also: % of control where 0% means no effect; nearly all actives have a fitted effect of over 55% in size
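250 cells/well; 23 nL cpd via pin tool; 48 hr, 37 C, 5% CO2; Hoechst 40 min; imager read of total nuclear intensity, ex 405/em 500-530 nm.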
MCF10A rerep: A quantitative high throughput screen for small molecules that induce DNA re-replication in MCF 10a normal breast cells; AID 624296, 2012; Potency, µM (series often up to 46.1 µM), inactives show at the top dose activity, positive = re-replication, actives largely listed as activators; 350,000 compounds, 2.9% hits; MCF 10A DNA re-replication, Hoechst nuclear intensity, 48 h; also: % of control where 0% means no effect; nearly all actives have a fitted effect of over 50% in size
KB-V1 cytotox: qHTS assay for MDR1-selective chemotherapeutics: Primary screen using the drug-selected MDR subline cells KB-V1. KB-V1 MDR cells viability, CellTiter-Glo, 72 h. Potency, µM (doses to about 46.1 µM), usual class: cytotoxic. 400,000 compounds, 3.4% hits; also: % is scaled to controls: 0 for no effect and ±100 for the full control effect; nearly all actives have a fitted effect of over 60% in size
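KB-V1 MDR subline cells in DMEM (phenol-red free, 10% FBS) exposed to compounds in qHTS concentration series for 72 h at 37 degrees C. Viability read by CellTiter-Glo luminescence; concentration-effect curves fitted after normalization and correction.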
KB-3-1 cytotox: qHTS assay for MDR1-selective chemotherapeutics: Primary screen using the parental adenocarcinoma cell KB-3-1. KB-3-1 viability, CellTiter-Glo ATP luminescence, 72 h. 400,000 compounds, 1.4% hits. Potency, µM (series often up to 46.1 µM), hits mostly cytotoxic; also: % is scaled to controls: 0 for no effect and ±100 for the full control effect; nearly all actives have a fitted effect of over 60% in size
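KB-3-1 parental drug-naive adenocarcinoma cells in DMEM/10% FBS, incubated 72 h at 37 C with pin-transferred compounds across a concentration series. Viability by CellTiter-Glo luminescence; concentration-response curves fitted after normalization.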
RGS4 inhibitor: Inhibitors of Regulator of G Protein Signaling (RGS) 4: qHTS | Regulator of G-protein signaling 4 (Homo sapiens), P49798 | Transcreener GDP fluorescence polarization, RGS4-accelerated GTP hydrolysis | Potency, µM (highest dose often 114 µM), without a hit: top-dose activity change, negative = inhibition, usual class: inhibitors | 390,000 compounds, 0.039% hits | AID 504845, 2011; also: % is scaled to controls: 0 for no effect and ±100 for the full control effect; nearly all actives have a fitted effect of over 75% in size
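MLSMR compounds (23 nl, pin-transferred) preincubated 10 min at room temperature with a 500nM (2x) first reagent, then RGS4 at 900nM (2x) plus Transcreener GDP mix added; fluorescence polarization (620/688 nm) read before and after 90 min at 30 °C.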
An asterisk follows results filed as active; i = inactive; ? = inconclusive; / = not tested or not shown; [ ] = another dose, or the depositor's remark. Unless noted, calls follow the shape of the dose curve; as a rule, active = well fitted curve in the direction sought with a large enough effect; inconclusive = small, poorly fitted or top-dose-only effect, or another doubt; inactive = no such curve, though single readings can be large; an effect the other way counts as inactive or inconclusive. Potency is read from the fitted curve at half-maximal effect.

SMILES | PTAP TSG101 blk | SW480 rerep | MCF10A rerep | KB-V1 cytotox | KB-3-1 cytotox | RGS4 inhibitor
Cc1ccc2ccccc2c1CSc1nc(N)nc2c1ncn2CC(C)C | -3% | 2% | 21% | 21µM* | i | -22%
O=C(/C=C/c1cccs1)Nc1cccc(NC(=O)/C=C/c2cccs2)n1 | -5% | -1% | 18µM* | 23µM* | 23µM* | 15%
Cn1nc(-c2ccc(NCCO)c([N+](=O)[O-])c2)c2ccccc2c1=O | -10% | 4% | -16% | i | ? | 6%
O=C(NCCCCCCCN1CCCCCCC1)C(C1CCCCC1)C1CCCCC1 | -2% | ? | 2% | 3.3µM* | ? | -30%
CCOc1cc(C(=O)OCC(=O)c2c(N)n(C)c(=O)n(C)c2=O)cc(OCC)c1OCC | 2% | 0% | 3% | 18µM* | i | -15%
CCOC(=O)N1CCN(C/C(C)=C/c2ccccc2)CC1 | -4% | -9% | 14% | 15µM* | i | 6%
Cc1ccc(-c2nc(NC(=O)c3nn(C)cc3[N+](=O)[O-])sc2C)cc1C | -3% | 1.5µM* | ? | 15µM* | ? | -15%
Cc1nc2c3ccccc3nc(NNC(=O)CCC(=O)N3CCN(c4cc(Cl)ccc4C)CC3)n2n1 | / | / | / | i | i | -5%
COc1ccccc1C(CC(=O)Nc1ccc(Cl)cc1)c1ccc(OC(C)C)cc1 (configuration not stated) | -1% | -2% | -3% | ? | i | 10%
COc1cc(/C=N\NC(=O)c2ccc(-c3ccccc3)cc2)cc(OC)c1O | -1% | 0% | ? | i | i | -2%
S=C1NC(c2ccccc2)=CC(c2ccccc2)N1 (configuration not stated) | -6% | -3% | ? | i | i | -47%
CCOc1ccc(-c2cc(-c3nc(-c4ccc(C)cc4)no3)[nH]n2)cc1 | / | / | / | i | i | -39%
CCOC(=O)c1c(-c2cccs2)csc1NC(=O)CSc1ncn[nH]1 | -6% | 2% | ? | 21µM* | i | -48%
COc1ccccc1NC(=S)N1CCNC(=O)C1CC(=O)Nc1cccc(C)c1 (configuration not stated) | -1% | -3% | -2% | ? | i | -17%[56.9 µM]
O=C1N/C(=N\N=C\c2cccs2)SC1Cc1ccc(Cl)cc1 (configuration not stated) | -1% | -1% | ? | i | i | -20%
Cc1ccccc1NC(=O)c1c(C)oc2ccc(O)c(CN(C)Cc3ccccc3)c12 | / | / | / | / | / | -5%
COc1ccc2cc3cc(C(=O)NCc4cccs4)oc3nc2c1 | -9% | 10% | ? | ? | 4.6µM* | 10%[11.4 µM]
COc1ccc(/C=C/C(=O)c2ccc(O)cc2)cc1CN1CCOCC1 | -4% | ? | ? | ? | 16µM* | -32%
O=C1NC(=S)N/C1=C\c1ccc(N2CCOCC2)cc1 | 7% | 18µM* | ? | i | i | ?
O=C(Cn1c(=O)n(-c2ccccc2)c(=O)c2oc3ccccc3c21)Nc1ccccc1 | -4% | -4% | ? | 15µM* | i | 8%
COc1ccc(CCCC(=O)NCc2ccccc2)cc1C | -1% | ? | 8.2µM* | 6.5µM* | ? | 3%
